The source made the active and inactive calls. The calls were made as follows: active = hit-call score of the fitted dose curve at least 0.9, where 1 is the maximum; inactive = score below 0.9.

Read-out in assay [1]: TIMP metallopeptidase inhibitor 2 (TIMP2), TIMP2 (gene 7077)
The experiment in a line: BSK_KF3CT_TIMP2: BioMAP Diversity Plus: KF3CT Assay for TIMP metallopeptidase inhibitor 2 (TIMP2) Biomarker Activity (AID 2283071). Particulars: primary human keratinocytes with fibroblasts; actives raise or lower the signal. Summed up:
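Chemicals were dosed onto human skin primary co-cultures of keratinocytes and foreskin fibroblasts, and TIMP-2 was measured by ELISA after 24 hours. Activity in either direction was fitted relative to DMSO.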

Read-out in assay [2]: Transforming growth factor beta 1 (TGFb1), TGFB1 (gene 7040)
The experiment in a line: BSK_KF3CT_TGFb1: BioMAP Diversity Plus: KF3CT Assay for Transforming growth factor beta 1 (TGFb1) Biomarker Activity (AID 2283072). The following applies: primary human keratinocytes with fibroblasts; actives raise or lower the signal. Summed up:
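KF3CT co-culture (keratinocytes + fibroblasts), 24 h exposure → TGF-b1 ELISA → bidirectional fit, DMSO = baseline. Parallel SRB total-protein staining (0.1% SRB, 10% TCA fixation, 560 nm) for cytotoxicity.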

Read-out in assay [3]: C-C motif chemokine 2 (Homo sapiens) (UniProt P13500)
The experiment in a line: BSK_KF3CT_MCP1: BioMAP Diversity Plus: KF3CT Assay for Monocyte Chemoattractant Protein 1 (MCP1/CCL2) Biomarker Activity (AID 2283073). Particulars: primary human keratinocytes with fibroblasts; actives raise or lower the signal. Summed up: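 Human keratinocyte–foreskin fibroblast co-culture; MCP-1 measured by ELISA 24 h after dosing. Bidirectional fit vs DMSO; cytotoxicity tracked by SRB total protein in parallel cultures.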

Read-out in assay [4]: Matrix Metallopeptidase 9 (MMP9), MMP9 (gene 4318)
The experiment in a line: BSK_KF3CT_MMP9: BioMAP Diversity Plus: KF3CT Assay for Matrix Metallopeptidase 9 (MMP9) Biomarker Activity (AID 2283074). The following applies: primary human keratinocytes with fibroblasts; actives raise or lower the signal. The procedure, abridged: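 Values come from bidirectional fitting relative to DMSO of MMP-9 levels, which were measured by ELISA. Measurements were taken 24 h after chemical dosing of a keratinocyte and foreskin fibroblast co-culture.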

Read-out in assay [5]: urokinase plasminogen activator (uPA), PLAU (gene 5328)
The experiment in a line: BSK_KF3CT_uPA: BioMAP Diversity Plus: KF3CT Assay for urokinase plasminogen activator (uPA) Biomarker Activity (AID 2283075). Particulars: primary human keratinocytes with fibroblasts; actives raise or lower the signal. The procedure, abridged: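 Values derive from bidirectional fitting against DMSO controls. Keratinocyte/foreskin fibroblast co-cultures received chemical; 24 h later uPA was detected by ELISA, with SRB total-protein staining in parallel wells for overt cytotoxicity.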

Read-out in assay [6]: CD40, CD40 (gene 958)
The experiment in a line: BSK_LPS_CD40: BioMAP Diversity Plus: LPS Assay for CD40 Biomarker Activity (AID 2283076). The following applies: primary human HUVEC with PBMC; actives raise or lower the signal. The procedure, abridged:
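HUVEC plus PBMC co-culture stimulated with LPS; CD40 quantified by ELISA 24 h after compound dosing. Fitting was bidirectional relative to DMSO. SRB staining of parallel cultures flagged overt cytotoxicity.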

Read-out in assay [7]: E-selectin (Homo sapiens) (UniProt P16581)
The experiment in a line: BSK_LPS_Eselectin: BioMAP Diversity Plus: LPS Assay for Eselectin Biomarker Activity (AID 2283077). Particulars: primary human HUVEC with PBMC; actives raise or lower the signal. Summed up:
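Human umbilical vein endothelial cells co-cultured with PBMC under LPS stimulation; cell-surface E-selectin measured by ELISA 24 h after dosing. Change in either direction versus DMSO, with SRB total-protein staining in parallel cultures for cytotoxicity.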

Read-out in assay [8]: Interleukin-8 (IL8), CXCL8 (gene 3576)
The experiment in a line: BSK_LPS_IL8: BioMAP Diversity Plus: LPS Assay for Interleukin-8 (IL8) Biomarker Activity (AID 2283078). Particulars: primary human HUVEC with PBMC; actives raise or lower the signal. The procedure, abridged: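 Human umbilical vein endothelial cells co-cultured with PBMC, LPS-stimulated, exposed to compound for 24 h. IL-8 quantified by ELISA; fitted in both directions against DMSO, with SRB total-protein staining of parallel cultures for cytotoxicity.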

A short description of assay [9]: BSK_LPS_SRB: Viability Assessment in the BioMAP Diversity Plus: LPS Assay (AID 2283079).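 Also: total protein by sulforhodamine B absorbance as a cytotoxicity measure; measured one day after compound addition; fitted in both directions against DMSO so loss or gain of signal counts.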 Particulars: primary human HUVEC with PBMC. The procedure, abridged: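 Co-culture of human umbilical vein endothelial cells and PBMC, read 24 h after dosing. Total protein by 0.1% SRB staining after 10% TCA fixation, absorbance at 560 nm; bidirectional fit against DMSO.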
Read-out in assay [10]: Interleukin-1 alpha (IL1a), IL1A (gene 3552)
The experiment in a line: BSK_LPS_IL1a: BioMAP Diversity Plus: LPS Assay for Interleukin-1 alpha (IL1a) Biomarker Activity (AID 2283080). Particulars: primary human HUVEC with PBMC; actives raise or lower the signal. Summed up:
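Human umbilical vein endothelial cells co-cultured with PBMC and stimulated with LPS; IL-1a measured by ELISA 24 h after dosing. Bidirectional fitting against DMSO; cytotoxicity checked by SRB staining in parallel cultures.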

Read-out in assay [11]: Monocyte Chemoattractant Protein-1 (MCP1), CCL2 (gene 6347)
The experiment in a line: BSK_LPS_MCP1: BioMAP Diversity Plus: LPS Assay for Monocyte Chemoattractant Protein-1 (MCP1) Biomarker Activity (AID 2283081).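 As to AC50: secreted MCP-1 protein quantified by ELISA in culture supernatant.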 The following applies: primary human HUVEC with PBMC; actives raise or lower the signal. Summed up:
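Human umbilical vein endothelial cells co-cultured with PBMC, LPS-stimulated; secreted MCP-1 measured by ELISA 24 h after compound addition. Bidirectional curve fitting against DMSO baseline; SRB total-protein staining in parallel cultures for cytotoxicity.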

Read-out in assay [12]: Macrophage colony-stimulating factor (MCSF), CSF1 (gene 1435)
The experiment in a line: BSK_LPS_MCSF: BioMAP Diversity Plus: LPS Assay for Macrophage colony-stimulating factor (MCSF) Biomarker Activity (AID 2283083). The following applies: primary human HUVEC with PBMC; actives raise or lower the signal. Summed up: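 HUVEC–PBMC co-culture, M-CSF measured by ELISA 24 h after chemical dosing. Fitted in both directions relative to DMSO as negative control; overt cytotoxicity assessed by SRB total-protein staining in parallel cultures.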

Read-out in assay [13]: Tissue Factor, F3 (gene 2152)
The experiment in a line: BSK_LPS_TissueFactor: BioMAP Diversity Plus: LPS Assay for Tissue Factor Biomarker Activity (AID 2283084). The following applies: primary human HUVEC with PBMC; actives raise or lower the signal. Summed up:
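Human umbilical vein endothelial cells co-cultured with PBMC were dosed with compound. Cell-surface CD142 was measured by ELISA 24 h later. Activity was fitted bidirectionally against DMSO, with SRB total-protein staining in parallel cultures for cytotoxicity.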

Read-out in assay [14]: Tumor necrosis factor (Homo sapiens) (UniProt P01375)
The experiment in a line: BSK_LPS_TNFa: BioMAP Diversity Plus: LPS Assay for Tumour Necrosis Factor alpha (TNFa) Biomarker Activity (AID 2283085). The following applies: primary human HUVEC with PBMC; actives raise or lower the signal. Summed up: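 Cells (umbilical vein endothelium plus peripheral blood mononuclear cells) were dosed with chemical, incubated 24 h, then TNFa was quantified by ELISA; values derive from bidirectional fitting with DMSO as baseline.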

Read-out in assay [15]: Vascular cell adhesion molecule 1 (VCAM1), VCAM1 (gene 7412)
The experiment in a line: BSK_LPS_VCAM1: BioMAP Diversity Plus: LPS Assay for Vascular cell adhesion molecule 1 (VCAM1) Biomarker Activity (AID 2283086). The following applies: primary human HUVEC with PBMC; actives raise or lower the signal. The procedure, abridged: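 Cells are dosed in an LPS-stimulated endothelial/mononuclear co-culture and, after 24 h, VCAM-1 is quantified by ELISA. Activity in either direction is fitted relative to the DMSO negative control.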

Read-out in a further assay: CD38, CD38 (gene 952)
The experiment in a line: BSK_SAg_CD38: BioMAP Diversity Plus: SAg Assay for CD38 Biomarker Activity (AID 2283087). Particulars: primary human HUVEC with PBMC; actives raise or lower the signal. Summed up:
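CD38 quantified by ELISA (fluorescence) in a superantigen-activated endothelial cell–PBMC co-culture at 24 h post-dose. Activity fitted in both directions relative to DMSO; parallel SRB and Alamar Blue cytotoxicity read-outs.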

Read-out in assay [16]: CD40, CD40 (gene 958)
The experiment in a line: BSK_SAg_CD40: BioMAP Diversity Plus: SAg Assay for CD40 Biomarker Activity (AID 2283088). The following applies: primary human HUVEC with PBMC; actives raise or lower the signal. Summed up:
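HUVEC plus PBMC co-culture, superantigen-activated, with CD40 read by ELISA 24 h after dosing. Curves fitted in both directions against DMSO. Overt cytotoxicity checked by parallel SRB total-protein staining.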

Read-out in the next assay: CD69, CD69 (gene 969)
The experiment in a line: BSK_SAg_CD69: BioMAP Diversity Plus: SAg Assay for CD69 Biomarker Activity (AID 2283089). Particulars: primary human HUVEC with PBMC; actives raise or lower the signal. Summed up: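 ELISA, fluorescence read-out: CD69 on human umbilical vein endothelial cell + PBMC co-culture, 24 h post-dosing. Gain or loss of signal fitted bidirectionally against DMSO baseline.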

Assay [17] can be described thus: BSK_LPS_PGE2: BioMAP Diversity Plus: LPS Assay for Prostaglandin E2 (PGE2) Biomarker Activity (AID 2283082). The following applies: primary human HUVEC with PBMC; actives raise or lower the signal. Summed up: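 Compounds were added to the LPS co-culture of endothelium and PBMC, and PGE2 was measured by ELISA after 24 h. Responses in either direction were fitted with DMSO as baseline.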

Sequence of Tumor necrosis factor (Homo sapiens) (P01375 whole entry, looked up): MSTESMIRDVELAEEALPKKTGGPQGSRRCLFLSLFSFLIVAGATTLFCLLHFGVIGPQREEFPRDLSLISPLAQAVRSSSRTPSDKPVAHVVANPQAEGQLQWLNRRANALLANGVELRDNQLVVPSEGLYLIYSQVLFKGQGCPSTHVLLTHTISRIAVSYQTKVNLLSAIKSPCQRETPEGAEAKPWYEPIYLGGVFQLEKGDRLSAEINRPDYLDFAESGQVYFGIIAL
Sequence of E-selectin (Homo sapiens) (P16581 whole entry, looked up): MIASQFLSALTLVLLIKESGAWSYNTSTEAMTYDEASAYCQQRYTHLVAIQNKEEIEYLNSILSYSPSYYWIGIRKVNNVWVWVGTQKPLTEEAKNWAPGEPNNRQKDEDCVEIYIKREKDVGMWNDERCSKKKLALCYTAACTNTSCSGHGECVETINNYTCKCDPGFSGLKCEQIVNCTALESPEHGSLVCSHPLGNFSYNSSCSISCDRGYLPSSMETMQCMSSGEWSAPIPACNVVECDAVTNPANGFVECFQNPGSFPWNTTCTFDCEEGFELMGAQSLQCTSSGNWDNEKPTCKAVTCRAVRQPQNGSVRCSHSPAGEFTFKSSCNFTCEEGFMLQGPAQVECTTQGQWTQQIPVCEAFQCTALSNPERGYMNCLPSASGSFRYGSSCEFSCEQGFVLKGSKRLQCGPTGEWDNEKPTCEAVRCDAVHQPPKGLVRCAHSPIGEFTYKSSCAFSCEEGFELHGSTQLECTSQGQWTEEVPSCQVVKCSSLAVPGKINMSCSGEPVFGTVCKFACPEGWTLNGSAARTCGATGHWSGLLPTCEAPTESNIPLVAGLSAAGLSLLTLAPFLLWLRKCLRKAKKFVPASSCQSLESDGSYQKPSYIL

Regarding `CC(C)(C)OOC(C)(C)C`, the outcome in assay [1] is “inactive”; in [2], “inactive”; in assay [3], “inactive”; in assay [4], “inactive”; in assay [5] it was “inactive”; in the assay with CD40, CD40 (gene 958) [6], “inactive”. Moreover, the result in assay [7], in assay [8], in [9], in assay [10], in assay [11] and in assay [12] was inactive. Also, the outcome in [13] was “inactive”; in [14], “inactive”; in [15], “inactive”; with CD38, CD38 (gene 952), “inactive”; with CD40, CD40 (gene 958) [16], “inactive”; in the assay with CD69, CD69 (gene 969), “inactive”.

Turning to `CCC1(c2ccccc2)C(=O)N=C(O)NC1=O` (stereo not given), the outcome is “inactive” in assay [1]; “inactive” in assay [2]; “inactive” in [3]; “inactive” in assay [4]; “inactive” in assay [5]; “inactive” in the assay with CD40, CD40 (gene 958) [6]. Moreover, the result in assay [7], in assay [8], in assay [9], in assay [10], in assay [11] and in assay [17] was inactive. In addition, the outcome is “inactive” in assay [12]; “inactive” in assay [14]; “inactive” in [15]; “inactive” with CD38, CD38 (gene 952); “inactive” in the assay with CD40, CD40 (gene 958) [16]; “inactive” in the assay with CD69, CD69 (gene 969).

As to `COCCOCCO`, the AC50 in assay [1] is 148 nM (active); in assay [3], 254 nM (active); in assay [11] it was 27500 nM (active). The outcome was “inactive” in [2]; “inactive” in assay [4]; “inactive” in [5]; “inactive” with CD40, CD40 (gene 958) [6]; “inactive” in assay [7]; “inactive” in assay [8]. The result in assay [9], in assay [10], in [17], in assay [12], in assay [13] and in assay [14] was inactive. Moreover, the outcome in [15] is “inactive”; with CD38, CD38 (gene 952) it was “inactive”; in the assay with CD40, CD40 (gene 958) [16] it was “inactive”; with CD69, CD69 (gene 969) it was “inactive”.

Broadly, the AC50 is the concentration giving half of the maximal activity seen.

(Values after PubChem BioAssay (EPA / NIEHS).)
